Test in all cases: PBM; 200 nM protein, PBS
What all share (conditions): dsDNA, one strand shown

Test [1] concerns the target T1, NKX2-6 (Homo sapiens, UniProt A6NCS4 118-204, R150C).
T1 sequence: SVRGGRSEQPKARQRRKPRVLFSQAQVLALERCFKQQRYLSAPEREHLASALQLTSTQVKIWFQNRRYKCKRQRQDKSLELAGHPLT

Test [2] has as its target NKX3-2 (Homo sapiens, UniProt P78367 192-278, P234S).
The target in test [3] is NKX3-2 (Homo sapiens, UniProt P78367 192-278).
Test [4] concerns the target T2, NKX2-6 (Homo sapiens, UniProt A6NCS4 118-204, F151L).
T2 sequence: T1 sequence with C33R, F34L

Positions count from the first letter of the chain named.

NKX3-2 (Homo sapiens, UniProt P78367 192-278), sequence (P78367 192-278): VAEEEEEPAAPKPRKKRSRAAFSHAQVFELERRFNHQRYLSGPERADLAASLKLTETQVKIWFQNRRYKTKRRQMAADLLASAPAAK
NKX3-2 (Homo sapiens, UniProt P78367 192-278, P234S), sequence (P78367 192-278 P234S): as the sequence (P78367 192-278) above, with P43S counted along it

With GACGCCGC, the binding signal with NKX2-6 [1] was 9.27 upbm affinity estimate (log intensity, higher = more binding, comparable within an allelic series).
On to GACTGGCC, for which the binding signal is 10.5 upbm affinity estimate (log intensity, higher = more binding, comparable within an allelic series) with NKX3-2 [2] and 10.5 upbm affinity estimate (log intensity, higher = more binding, comparable within an allelic series) in the test with NKX3-2 [3].
As to AGCCTGGG, in the test with NKX2-6 [4], the binding signal was 9.24 upbm affinity estimate (log intensity, higher = more binding, comparable within an allelic series).
Take GACTCGGC: the binding signal with NKX2-6 [4] is 9.23 upbm affinity estimate (log intensity, higher = more binding, comparable within an allelic series).
Regarding CGGGCTAG, in the test with NKX2-6 [1], the binding signal is 9.48 upbm affinity estimate (log intensity, higher = more binding, comparable within an allelic series).

Values taken from paper PMC11006913.
